Test systems include DU-145 prostate; K-562 leukemia; MALME-3M melanoma; MDA-MB-231 breast; RXF 393 renal; SF-268 CNS; SF-295 CNS; SF-539 CNS; UACC-257 melanoma; M14 melanoma.
Common to all, as to assay: NCI-60 one-dose screen, 48 h (100 = growth as untreated, 0 = no growth, -100 = all killed)
Conditions in all cases: 10 µM unless noted

Each structure is given as a SMILES string. The panel holds about 83,000 compounds, 20% with a hit somewhere; the sample as a whole holds those more often.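 Testing used 96-well plates and a 48-hour single-concentration exposure. Example: -40 means 40% of the starting cells died.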 Unmarked numbers belong to inactive results. Calls of active or inactive are those of the source. The calls were made as follows: active = growth percent below 10; inactive = the rest.

For `NC(=NCCCOc1ccc(F)cc1)Nc1ccc(Cl)cc1`, the growth in the assay on DU-145 prostate is 25%; in the assay with K-562 leukemia it was 64.7%; with MALME-3M melanoma it was 54.6%; in the assay with MDA-MB-231 breast, 53.7%; in the assay on RXF 393 renal, 73.6%; with SF-268 CNS it was 49.9%. The growth in the assay on SF-295 CNS was 47.5%; with SF-539 CNS it was 59.7%; with UACC-257 melanoma, 13.4%; with M14 melanoma it was 52.7%.

On to `NC1[C@H](c2c[nH]c3ccccc23)c2c([nH]c3ccccc23)[C@H]1c1c[nH]c2ccccc12` (stereo not given in full), for which the growth was 95.3% in the assay on DU-145 prostate; 90.8% with K-562 leukemia; 88.9% with MALME-3M melanoma; 75.7% with MDA-MB-231 breast; 104% with RXF 393 renal; 84.4% with SF-268 CNS. Also, the growth is 92.9% in the assay with SF-295 CNS, 100% in the assay with SF-539 CNS, 111% with UACC-257 melanoma and 92.3% in the assay on M14 melanoma.

Regarding `Cc1nc(N)nc(N[C@@H](C)c2nc3cccc(NCc4ccc(C(=O)NO)cc4)c3c(=O)n2-c2ccccc2)n1`, the growth in the assay on DU-145 prostate is 86.9%; in the assay on K-562 leukemia, 47.8%; in the assay on MALME-3M melanoma, 37.7%; in the assay on MDA-MB-231 breast it was 81%; with RXF 393 renal it was 65%; with SF-268 CNS it was 87.1%. For the same molecule, the growth is 104% in the assay with SF-295 CNS, 75.9% in the assay with SF-539 CNS, 58.3% with UACC-257 melanoma and 73.7% with M14 melanoma.

As to `NC(=O)Nc1ccc(-n2cnc3cc(-c4ccc(O)cc4)ccc32)cc1`, the growth with DU-145 prostate was 107%; with K-562 leukemia, 89.3%; with MALME-3M melanoma, 98.4%; in the assay with MDA-MB-231 breast, 107%; in the assay with RXF 393 renal it was 123%; with SF-268 CNS, 96.3%. For the same molecule, the growth in the assay with SF-295 CNS is 97.4%; with SF-539 CNS, 67.2%; in the assay with UACC-257 melanoma, 112%; with M14 melanoma it was 91.6%.

Take `c1ccc(-c2c(-c3ccccc3)[n+](Cc3ccc4ccccc4c3)c(-c3cccc4ccccc34)n2Cc2ccc3ccccc3c2)cc1`: the growth in the assay on DU-145 prostate is -51.3% (active); in the assay on K-562 leukemia, -3.62% (active); in the assay on MALME-3M melanoma, -87.9% (active); in the assay on MDA-MB-231 breast, -70.5% (active); in the assay with RXF 393 renal it was -94.3% (active); in the assay with SF-268 CNS, -38.9% (active). Also, the growth in the assay with SF-295 CNS is -86% (active); with SF-539 CNS it was -83.5% (active); with UACC-257 melanoma, -42.5% (active); with M14 melanoma it was -63.5% (active).

Turning to `O=C(Nc1cccc(C2=NCCN2)c1)c1ccc(-c2ccc(C(=O)Nc3cccc(C4=NCCN4)c3)cc2)cc1`, the growth in the assay on DU-145 prostate was 39.1%; in the assay on K-562 leukemia, 35.5%; in the assay on MALME-3M melanoma it was 9.06% (active); in the assay with MDA-MB-231 breast it was 79.6%; in the assay with RXF 393 renal, 122%; in the assay with SF-268 CNS, 90.2%. The growth is 71.1% in the assay with SF-295 CNS, 97.5% in the assay on SF-539 CNS, 36.7% with UACC-257 melanoma and 77.7% with M14 melanoma.

Consider `[O-][n+]1c(Cl)cc(Cl)c2ccccc21`, for which the growth is 113% in the assay with DU-145 prostate; 85.2% with K-562 leukemia; 107% in the assay on MALME-3M melanoma; 100% in the assay on MDA-MB-231 breast; 153% with RXF 393 renal; 96.7% with SF-268 CNS. Also, the growth was 103% in the assay with SF-295 CNS, 125% with SF-539 CNS, 102% in the assay with UACC-257 melanoma and 100% in the assay with M14 melanoma.

Consider `COc1cc2oc(-c3cccc(C(=O)Nc4ccccc4)c3)cc(=O)c2c(O)c1OC`, for which the growth was 65.6% in the assay on DU-145 prostate; 97.1% in the assay with K-562 leukemia; 64.5% in the assay with MALME-3M melanoma; 76.3% with MDA-MB-231 breast; 56.5% in the assay with RXF 393 renal; 37% in the assay with SF-268 CNS. In addition, the growth is 70% in the assay on SF-295 CNS, 19.4% with SF-539 CNS, 84.3% in the assay with UACC-257 melanoma and 83.7% with M14 melanoma.

`COc1ccc(OC)c(CCn2cncc2-c2c[nH]c3ccccc23)c1`: the growth in the assay with DU-145 prostate is 88.4%; in the assay with K-562 leukemia it was 42.4%; with MALME-3M melanoma it was 74.5%; in the assay with MDA-MB-231 breast, 72.2%; in the assay on RXF 393 renal, 74.4%; in the assay with SF-268 CNS it was 71.1%. Further, the growth in the assay on SF-295 CNS was 71.6%; in the assay on SF-539 CNS, 88.5%; in the assay on UACC-257 melanoma, 80.8%; in the assay with M14 melanoma, 73.3%.

With `Cc1cc2nc3c4cc([N+](=O)[O-])ccc4n(CCN(C)C)c3nc2cc1C`, the growth with DU-145 prostate is 8.55% (active); in the assay with K-562 leukemia, 0.995% (active); with MALME-3M melanoma it was -40.1% (active); in the assay with MDA-MB-231 breast, -1.27% (active); in the assay on RXF 393 renal, -50.6% (active); with SF-268 CNS, -0.874% (active). Further, the growth in the assay with SF-295 CNS was 0.581% (active); in the assay on SF-539 CNS, -14.5% (active); with UACC-257 melanoma, -1.98% (active); with M14 melanoma, -27.3% (active).

Take `O=S(=O)(NCCCNc1nccc(-c2c(-c3cccc(F)c3)nc3sccn23)n1)c1cccc(F)c1`: the growth with DU-145 prostate is 55.5%; in the assay on K-562 leukemia, 20.1%; in the assay on MALME-3M melanoma, 63.2%; in the assay on MDA-MB-231 breast, 75.9%; in the assay on RXF 393 renal it was 78.8%; in the assay on SF-268 CNS, 55.6%. Also, the growth is 51.1% with SF-295 CNS, 86.4% in the assay on SF-539 CNS, 50.8% in the assay with UACC-257 melanoma and 28.6% with M14 melanoma.

In the case of `C=C(C)[C@@H]1CC[C@]2(C(=O)N3CCN(C)CC3)CC[C@]3(C)[C@H](CC[C@@H]4[C@@]5(C)CC[C@H](OCCC#N)C(C)(C)[C@@H]5CC[C@]43C)[C@@H]12`, the growth is 92.5% with DU-145 prostate; 16.2% in the assay on K-562 leukemia; 118% in the assay with MALME-3M melanoma; 65.8% in the assay on MDA-MB-231 breast; 47.4% in the assay with RXF 393 renal; 90.5% in the assay with SF-268 CNS. The growth in the assay on SF-295 CNS was 115%; in the assay on SF-539 CNS, 102%; in the assay with UACC-257 melanoma, 107%; in the assay on M14 melanoma, 107%.

For the molecule `O=C(CSc1nc2sc3c(c2c(=O)n1-c1ccc(Cl)cc1)CCCC3)Nc1nc(-c2cccc(Br)c2)cs1`, the growth with DU-145 prostate was 68.5%; with K-562 leukemia, 95.8%; in the assay on MALME-3M melanoma, 95.3%; with MDA-MB-231 breast, 80.7%; in the assay with RXF 393 renal, 99.5%; with SF-268 CNS, 69.6%. In addition, the growth was 42.4% in the assay on SF-295 CNS, 97.3% with SF-539 CNS, 99.3% in the assay with UACC-257 melanoma and 76.6% in the assay with M14 melanoma.

(Values after PubChem BioAssay (NCI).)
